ANO1 block: inhibitors of mouse TMEM16A calcium-activated chloride channel; Q8BHY3; HEK293 TMEM16A/YFP iodide influx fluorescence, ionomycin; normalized B-score (activity score, 25-100; higher = stronger inhibition) at 10 µM; 1.2% of 310,000 active; AID 588511;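 active = ratio plate-corrected score three or more library SD toward inhibition, starting fluorescence score within five deviations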;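 also: score derived from kinetic fluorescence span divided by baseline fluorescence per well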
697 NFkB inh: inhibitors of the PMA/ionomycin-induced NF-kB reporter in 697 B cells. 0.33% of 330,000 active. 697 B-cell NF-kB luciferase reporter, 16 h. inhibition, % at 4 µM; in the data active = inhibition above about 35%
Jurkat NFkB inh: inhibitors of the PMA/ionomycin-induced NF-kB reporter in Jurkat cells | PMA/ionomycin-induced NF-kB luciferase reporter, luminescence | inhibition, % at 4 µM | 0.53% of 330,000 active | AID 435003; in the data active = inhibition above about 50%
KLF5 inh: kruppel-like factor 5 inhibition | AID 1700 | 0.23% of 290,000 active | DLD-1 KLF5 promoter-luciferase reporter, luminescence | inhibition, % at 5 µM;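 active = inhibition above a per-plate limit of that plate's mean compound inhibition plus 3 SD, cut at about 60% in these data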;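 also: higher means less KLF5 promoter-driven luciferase light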
TMEM16A act: activates or potentiates the mouse TMEM16A chloride channel. 0.3% of 340,000 active. HEK293 TMEM16A/YFP-H148Q/I152L, iodide quench fluorescence; hits give low values. Q8BHY3. B-score at 10 µM;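 active = fluorescence-ratio B-score plate-corrected deviation score at least 3 library SD below zero, with starting fluorescence score within 5 deviations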;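 also: channel opened by trigger with iodide after compound preincubation; score built on the fluorescence ratio of max minus min over baseline; more negative score means more quench and so TMEM16A activation or potentiation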
aSyn 5UTR inh: MLPCN primary screen, SNCA 5' untranslated region; alpha-synuclein 5'UTR reporter, inhibitor activity; inhibition, % (tested at 7.5 µM); 0.82% of 300,000 active; in the data active = inhibition above about 60%;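 also: H4 neuroglioblastoma cells stably carrying SNCA 5'UTR luciferase fusion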
TMEM16A reconf: re-confirmation of mouse TMEM16A chloride channel inhibitors; 39% of 2,300 active; shares compounds with ANO1 block; AID 652189; inhibition, % at 10 µM; HEK293 TMEM16A/YFP-H148Q, iodide quench fluorescence; ionomycin added to raise cell calcium;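 active = mean duplicate percent inhibition, scaled so buffer wells are 0 and the reference blocker 100, over three buffer SD above buffer mean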
HEK293 Ca mobil: calcium mobilization counter-screen hit for TMEM16A inhibitor series; shares compounds with ANO1 block; TMEM16A/YFP HEK293, Fluo4 calcium mobilization; calcium response (% of ionomycin), % at 10 µM; 2% of 2,300 active; AID 652231;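 active = duplicate-averaged calcium signal over 20% of the ionomycin maximum, relative to buffer baseline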;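 also: each well's signal is peak minus trough fluorescence divided by its pre-addition baseline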
Parental YFP cnt: parental YFP-HEK293 iodide quench counter-screen activity | ionomycin | shares compounds with ANO1 block | 2,300 tested, under 10 active | AID 652233 | YFP ratio F(max-min)/F0 at 10 µM;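 active = yellow fluorescent protein signal ratio exceeding the buffer control mean by over 5 SD of those controls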;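 also: ratio is mean of duplicate wells from kinetic YFP trace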
ClC-1 inh: selectivity of TMEM16A inhibitors: inhibition of rat ClC-1 chloride channel; CHO ClC-1-YFP, iodide influx fluorescence quench; iodide control reads 0, buffer control 100; shares compounds with ANO1 block; ratio percent, % at 10 µM; 2,300 tested, under 10 active;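 active = duplicate-mean ratio percent above the mean of iodide-only control wells, which defines zero, plus 5 of their SD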;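 also: higher percent means stronger block of ClC-1 iodide influx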
Target sequence (P35524 whole entry, looked up): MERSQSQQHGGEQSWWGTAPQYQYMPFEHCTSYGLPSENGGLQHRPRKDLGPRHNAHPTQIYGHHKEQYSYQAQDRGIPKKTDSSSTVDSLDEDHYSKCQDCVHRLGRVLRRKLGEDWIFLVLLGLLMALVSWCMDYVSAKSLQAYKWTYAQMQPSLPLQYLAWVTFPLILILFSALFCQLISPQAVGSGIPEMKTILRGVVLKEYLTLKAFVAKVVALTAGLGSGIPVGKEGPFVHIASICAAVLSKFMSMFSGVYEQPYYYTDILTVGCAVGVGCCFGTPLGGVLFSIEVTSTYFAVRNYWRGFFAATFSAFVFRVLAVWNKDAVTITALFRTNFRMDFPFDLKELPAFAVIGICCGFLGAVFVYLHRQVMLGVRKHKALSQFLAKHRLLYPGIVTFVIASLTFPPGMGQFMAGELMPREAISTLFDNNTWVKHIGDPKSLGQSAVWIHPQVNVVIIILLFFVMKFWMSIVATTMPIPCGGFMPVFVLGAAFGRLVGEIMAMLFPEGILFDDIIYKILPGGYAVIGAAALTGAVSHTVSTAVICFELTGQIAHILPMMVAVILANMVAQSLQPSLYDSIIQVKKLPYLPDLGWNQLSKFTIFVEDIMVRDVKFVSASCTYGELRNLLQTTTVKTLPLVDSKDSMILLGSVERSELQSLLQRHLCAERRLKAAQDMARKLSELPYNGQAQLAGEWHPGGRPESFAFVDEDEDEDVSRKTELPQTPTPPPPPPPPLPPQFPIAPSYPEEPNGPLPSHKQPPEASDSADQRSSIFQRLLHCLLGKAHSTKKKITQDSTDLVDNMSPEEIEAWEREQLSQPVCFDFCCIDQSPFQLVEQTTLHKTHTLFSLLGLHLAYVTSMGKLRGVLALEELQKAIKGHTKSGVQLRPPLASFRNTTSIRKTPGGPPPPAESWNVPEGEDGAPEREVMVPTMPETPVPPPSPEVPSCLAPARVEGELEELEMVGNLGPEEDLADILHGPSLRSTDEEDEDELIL
A number is an active result; i = inactive; nt = not tested or not shown. An excerpt weighted towards active compounds, which were near 2.5% of everything screened.

SMILES | ANO1 block | 697 NFkB inh | Jurkat NFkB inh | KLF5 inh | TMEM16A act | aSyn 5UTR inh | TMEM16A reconf | HEK293 Ca mobil | Parental YFP cnt | ClC-1 inh
O=[N+]([O-])c1ccc(SCc2c(F)cccc2Cl)nc1 | 25 | i | i | i | i | i | 16% | i | i | i
O=C(Nc1ccc(S(=O)(=O)N2CCCc3ccccc32)cc1)C1CCCO1 (configuration not stated) | i | i | i | i | i | i | nt | nt | nt | nt
C=CCn1c(SCC(=O)c2cccs2)nc2sc(CC)cc2c1=O | 100 | i | i | i | i | i | 64% | i | i | i
O=C(CSc1nc2ccccc2o1)Nc1ccc(N2CCOCC2)c(Cl)c1 | 100 | i | i | i | i | i | 24.0% | i | i | i
COc1ccc(NC(=O)c2cnc3sccn3c2=O)cc1 | 100 | i | i | i | i | i | i | i | i | i
COc1ccccc1NC(=O)c1ccc(C(=O)c2ccccc2)o1 | 100 | i | i | i | i | i | 19% | i | i | i
Cc1csc(SCC(=O)NC2CCC(C)CC2)n1 (configuration not stated) | i | i | i | nt | i | i | nt | nt | nt | nt
C=C(c1ccccc1C)[n+]1ccccc1 | i | i | i | i | i | i | nt | nt | nt | nt
O=C(Nc1nc(-c2cc(Cl)sc2Cl)cs1)c1ccc(Br)s1 | 25 | i | i | i | i | i | i | i | i | i
CCNC(=O)C1CCCN1C(=O)C(CCCN=C(N)N)NC(=O)C(CC(C)C)NC(=O)C(Cc1cn(Cc2ccccc2)cn1)NC(=O)C(Cc1ccc(O)cc1)NC(=O)C(CO)NC(=O)C(Cc1c[nH]c2ccccc12)NC(=O)C(Cc1cnc[nH]1)NC(=O)C1CCC(=O)N1 (configuration not stated) | i | i | i | i | nt | i | nt | nt | nt | nt
c1ccc2[nH]c(CSc3ncnc4c3oc3ccccc34)nc2c1 | 100 | i | i | i | i | i | 21.5% | i | i | i
COc1cc(/C=C/C(=O)OCC(=O)Nc2oc(C)c3c(C)n[nH]c(=O)c23)ccc1OC(F)F | i | i | i | nt | i | i | nt | nt | nt | nt
Cc1c(C(=O)NCCC2=CCCCC2)sc2ncnc(N3CCCCC3C)c12 (configuration not stated) | i | i | i | i | i | i | nt | nt | nt | nt
Cc1ccc(S(=O)(=O)Nc2ccccc2C(=O)Nc2nc(-c3ccc(F)cc3)cs2)cc1 | 25 | i | i | i | i | i | 39% | i | i | i
COc1ccc2c(c1)cc(C(=O)N/N=C/c1c(O)c(C(=O)O)cc3ccccc13)n2C | i | i | i | i | i | i | i | i | i | i
O=C(C[n+]1ccccc1)c1ccc(-c2ccccc2)cc1 | i | i | i | i | i | i | nt | nt | nt | nt
COc1ccccc1C(CC(N)=O)c1ccco1 (configuration not stated) | i | i | i | i | i | i | nt | nt | nt | nt
NNC(=O)c1cccc(COc2ccc(Br)cc2)c1 | i | i | i | i | i | i | nt | nt | nt | nt
CCOC(=O)/C=c1\s/c(=C\c2ccc3cc(OC)ccc3c2)c(=O)n1CC(=O)NCc1ccc2c(c1)OCO2 | i | i | i | i | i | i | 31.0% | i | i | i
O=C(Nc1cc(S(=O)(=O)N2CCCCC2)ccc1O)c1ccccc1NS(=O)(=O)c1ccc(F)cc1 | 100 | i | i | i | i | i | 68% | i | i | i
O=S(=O)(Nc1ccc(S(=O)(=O)N2CCCCC2)cc1)c1ccc(Br)s1 | 25 | i | i | i | i | i | i | i | i | i
Cc1nn(-c2ccc(Cl)cc2)c(=O)c2ccccc12 | i | i | i | i | i | i | nt | nt | nt | nt
CC1CCCCN1S(=O)(=O)c1cnc(Cl)c(Br)c1 (configuration not stated) | i | i | i | i | i | i | nt | nt | nt | nt
COc1ccc(NS(=O)(=O)c2ccc3c(c2)Cc2ccccc2-3)cn1 | 25 | i | i | i | i | i | i | i | i | i
O=C(O)c1nn(Cc2csc(-c3ccccc3)n2)c(=O)c2ccccc12 | i | i | i | i | i | i | nt | nt | nt | nt
SMILES | ANO1 block | 697 NFkB inh | Jurkat NFkB inh | KLF5 inh | TMEM16A act | aSyn 5UTR inh | TMEM16A reconf | HEK293 Ca mobil | Parental YFP cnt | ClC-1 inh
CCOc1cc(/C=C2/C(=O)N(c3ccccc3)N=C2C)ccc1OC(=O)c1cccs1 | 25 | i | i | i | i | i | i | i | i | i
Cc1nnc(SCC(=O)Nc2nc(-c3ccccc3)cs2)n1N | 100 | i | i | i | i | i | i | i | i | i
CCOC(=O)c1c2ccccc2[n+]([O-])n1CCO | i | i | i | nt | i | i | nt | nt | nt | nt
CC1=C(C(N)=O)C(c2ccncc2)n2nc(-c3ccccc3Cl)nc2N1 (configuration not stated) | 100 | i | i | i | i | i | i | i | i | i
COc1ccc(S(=O)(=O)Nc2ccccn2)cc1 | i | i | i | i | i | i | nt | nt | nt | nt
Cc1cc(C)c2nc(C)cc(Nc3ccc(C(=O)N(C)C)cc3)c2c1 | i | i | i | i | nt | i | nt | nt | nt | nt
O=c1cc(-c2ccccc2Cl)oc2c(NS(=O)(=O)c3cccs3)ccc(O)c12 | 25 | i | i | nt | i | i | 27% | i | i | i
Cc1ccc(-n2c(C)cc(C(=O)COC(=O)c3c(C)noc3C)c2C)cc1 | 100 | i | i | i | i | i | i | i | i | i
COc1nc(NC2OC(CO)C(O)C(O)C2O)c(N)c(=O)[nH]1 (configuration not stated) | nt | nt | nt | nt | i | nt | nt | nt | nt | nt
Cc1cc(C)n(NC(=S)NC2CCCC2)c(=O)c1C#N | i | i | i | i | i | i | nt | nt | nt | nt
Cc1cc(=O)oc2cc(OCC(=O)OCC(=O)N3CCc4ccccc43)ccc12 | 25 | i | i | i | i | i | i | i | i | i
CCOC(=O)c1ccc2c(c1)nc(C1CCN(S(=O)(=O)c3cccs3)CC1)n2CC | 25 | i | i | i | i | i | i | i | i | i
COc1cccc(C2C3=C(CCCC3=O)Nc3nc(-c4cc(OC)c(OC)c(OC)c4)nn32)c1 (configuration not stated) | i | i | i | i | i | i | nt | nt | nt | nt
CCCCn1c(=O)[nH]c(=O)c2c1nc(CN(C)Cc1cccc(OC)c1OC)n2CCC | i | nt | nt | i | i | i | nt | nt | nt | nt
CCOc1ccc(-n2c(=S)sc3c(=O)[nH]c(SCC(=O)C(C)(C)C)nc32)cc1 | 100 | i | i | i | i | i | 33.5% | i | i | i

Source: PubChem BioAssay
